The supplement of paper PMC11417369
In all, about 25,000 sequences were measured (“ln(normalized median fluorescence intensity)”: median about 9.3, highest 2% from about 10 on). Only a selection was taken, and the highest values are over-represented in it overall.

tested on: PF3D7_0420300 AP2 domain 1 (GST-tagged); test: gcPBM binding intensity (ln(normalized median fluorescence intensity)); higher = stronger DNA binding
Summary of the method: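 For binding intensity, the highest Masliner-normalised natural-log median intensity across replicate spots of either probe orientation was taken. Protein bound to the array was stained with Alexa488 anti-GST antibody and scanned at 488 nm. The protein, GST-tagged P. falciparum DNA-binding domains from E. coli at about 25 μg on average, had been applied for 1 h to an Agilent 4 × 180k array of primer-extended double-stranded 36-bp intergenic genomic probes and negative controls.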

Sequence | gcPBM binding intensity (ln)
TTAATGGAAAAATAGGCACACACACCGATATACATA [CACACA_site8356] | 9.94
AAAAAAATAAATAAGACACACACAAAAAAAAAAAAA [CACACA_site8404] | 9.97
ATAATATGAAAACACACACACACACTAGAAAAAAAA [CACACA_site5153] | 10.3
GAATATTAAACAAACACACACACATATATATATATA [CACACA_site3382] | 9.78
ATAAAAAAAAGACACACACACATATATATATATATA [CACACA_site3073] | 9.67
ATATATATATATATATGTACTCATATTTTATTATTT [XGTACX_site898] | 9
TTATGGTTATACATATGTACATATATATATATATAT [XGTACX_site1494] | 9.29
CAGTTGGAAGGAAAGTGTACATAAAAAAAAATATAA [XGTACX_site8784] | 9.09
AATAAAGCAATAAATACACACATATTTATATTTATA [CACACA_site7390] | 9.56
ATTAAATACATTAACACACACACAAATAAATACATA [CACACA_site5583] | 10.3
AGGATATGCAGACACACACACATATAGATTTATATA [CACACA_site7100] | 9.73
AAAAATATAAACTGCACACACACAAAAAAAGAAAAA [CACACA_site648] | 10.1
TATATAAATATACACCCACACACATATATATATATA [CACACA_site9247] | 9.63
TAATTTATAACACGCGCACACATATATATATAGTAA [CACACA_site121] | 9.57
GTAATATCAATATAAAGTACACACTATAGTATGTAT [XGTACX_site4714] | 9.52
CAAAAAAACAAACACACACACACACCCATATATATA [CACACA_site3653] | 10.2
ATATTATAGATATACACACACACATGCATGCACATA [CACACA_site6203] | 10.1
ACATCAAGCGGACACACACACACACCGACAGACACA [CACACA_site4361] | 10.2
TTGATTTCATTTTAAGTGCATAACTAATATTATATA [GTGCAC_site9713] | 9.14
TTAATACCCAGACACACACACACAAAATAAAATACA [CACACA_site7968] | 10.1
TATTTTATAATTTACCGTACATTAATTGTATTATTA [XGTACX_site5722] | 9.33

Sequence | gcPBM binding intensity (ln)
AAAAACGATTAATGTGTACACACATAGTTATAAACA [CACACA_site8659] | 9.74
ATTACATTTTTGTTTTGTACATATATTTTATAAACA [XGTACX_site494] | 9.34
TATAGATACAGATACACACACACACCGACATATATA [CACACA_site5832] | 10.2
AAACTTGTAAGAAACACACACACACCCATATATATA [CACACA_site797] | 10.1
TTTTTTTTTTGTTGTTGTACTCTTATATTTTTATAT [XGTACX_site6178] | 9.7
TTAACAAATGGACACACACACACACCCAAAAAAAAA [CACACA_site4443] | 9.91
CAAAAAAAATTATACACACACACACCGATATATATA [CACACA_site4719] | 10.2
TATATTTAATTATTATGTACTTATAATTTTTGAAAG [XGTACX_site8548] | 8.95
CTTACCAAAAGACACACACACACAAGATATATAAAT [CACACA_site6964] | 10.2
TATTTATGTATATGCTGTACGCATTTGTGAAACATA [XGTACX_site4688] | 9.06
ATAAATGACAAATTAACACACATATATTATAGATAT [CACACA_site7770] | 9.68
ATTTACATTCACTTATGTACTTATATAATTTTATTT [XGTACX_site8150] | 9.54
AACTTGTATATATACACACACACACTATCTTTTTTT [CACACA_site8601] | 10.2
TTTTTTTTTTTTTTTTGTACATATATATAAAAAATA [XGTACX_site2772] | 8.49
AAAGCACCCAGGCACACACACAAAGGAAAAGAAAAA [CACACA_site232] | 9.83
ATTTGGCAGAAACACACACACACACCCACCCACATA [CACACA_site589] | 10.4
ATATATTATATAAAAAGTACTAAAATAGTAAGATGT [XGTACX_site7493] | 9.65
TAGTATAATATGAACACACACACACCGACAAAAAAA [CACACA_site5151] | 9.99
CATACACCCAGACACACACACATATATATATATATA [CACACA_site634] | 9.94
GTACCTATTTCATACACACACACACCCAAACAAACA [CACACA_site976] | 10.3
TGAAAAAAGAAAAATACACACATATAACATAATATA [CACACA_site7126] | 9.83

Sequence | gcPBM binding intensity (ln)
TAATGATTATATGACTGTACATTTGTAGGTATAATT [XGTACX_site3373] | 9.18
ATATAACTCAAGGGCACACATATACCTTTCCTTTTT [CACACA_site4390] | 9.5
AAAACATACATATATACACACATATATATATATATA [CACACA_site1852] | 9.57
AATCAAAACATTAAAAAGAAAAAATATATATATATA [CACACA_negctrl_site366] | 9.03
CACAGATAAATTAACACACACACACCGATATATATA [CACACA_site6049] | 10.2
AAGAATATTTTTTTCTGTACATATAATTTATATACG [XGTACX_site5801] | 9.13
TCAAATTTAATCATAACACACATTCACATATGAATT [CACACA_site3199] | 9.16
CCACAGGATTGGTTCAAACACACATATTATATGACT [CACACA_site661] | 9.39
TAATTATGCAGACACACACACACACGCAACTAAAAA [CACACA_site7253] | 10.1
TATATATATGTATATGTGCACAGTTTTCTTATTAAA [GTGCAC_site9990] | 9.24
TTACCAAAAACCTCAAGTACAAAAAATCCCTAATAT [XGTACX_site2313] | 9.37
TCCTTTTCATCTTGTAGTACGGAAATGTAGCTCCAA [XGTACX_site8563] | 9.09
TTTATTAATAGACACACACACACACGCAAAATAAAA [CACACA_site6255] | 10.2
GGAATAATATAAAACACACACATAAATATAAATATA [CACACA_site3376] | 9.9
ATACTAACATTTTTTTGTACATATAACTATAAAATA [XGTACX_site1033] | 9.16
TGTAGATATTATATATGTACGCATATGAAATATATA [XGTACX_site1586] | 9.09
TTAACAAATAGACACACACACACACGCAAAAAAAAA [CACACA_site6387] | 10.2
CACCCACACCAACACACACACATATATAATATATAT [CACACA_site595] | 10.1
TGCAACAAAATAAACACACACACACCCCCACAAAAA [CACACA_site3388] | 10.3
CATATACAGAAACACACACACACATAAATAAATATA [CACACA_site1343] | 10.3
TTTATATAACAACAAAATGGAAATATATATGTATGT [TGCATGCA_negctrl_site98] | 9.53
